# From the supplement of paper PMC12067093, “Discovery and optimisation of a covalent ligand for TRIM25 and its application to targeted protein ubiquitination” (Chemical Science, 2025)
# Targets with the largest changes are over-represented here; the source holds about 21,000 in all.
# Target: DDX39B_Q13838_165_NCPHIVVGTPGR (UniProt Q13838)
# Assay: probe-labelled cysteine peptide fold change vs DMSO (competition) (log2 fold change); higher = less target engagement (more negative = stronger competition)
# Conditions: THP-1, incubation time: 4 h
# 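Note: competitive profiling in live THP-1 cells: cysteine peptides tagged with an iodoacetamide desthiobiotin (IA-DTB) probe, intensity after compound treatment relative to DMSO-treated cells.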
# UniProt Q13838, sequence (Q13838 whole entry, looked up): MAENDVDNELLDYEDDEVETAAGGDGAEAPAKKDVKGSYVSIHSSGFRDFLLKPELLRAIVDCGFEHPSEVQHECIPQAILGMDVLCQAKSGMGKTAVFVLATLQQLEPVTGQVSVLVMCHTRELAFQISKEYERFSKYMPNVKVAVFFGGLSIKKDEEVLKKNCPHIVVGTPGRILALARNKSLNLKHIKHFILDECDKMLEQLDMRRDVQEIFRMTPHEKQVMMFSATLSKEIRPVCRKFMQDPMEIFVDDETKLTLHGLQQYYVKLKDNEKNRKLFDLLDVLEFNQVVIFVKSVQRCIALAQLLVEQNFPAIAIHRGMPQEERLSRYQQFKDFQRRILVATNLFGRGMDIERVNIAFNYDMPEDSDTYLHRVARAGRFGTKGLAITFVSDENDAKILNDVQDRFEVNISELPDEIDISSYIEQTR
compound,measurement,setting,value
Cc1cc(C(=O)N2CCCN(C(=O)CCl)CC2)ccc1-c1ccccc1 [compound 10],probe-labelled cysteine peptide fold change,10 µM,0.0169
same,probe-labelled cysteine peptide fold change,50 µM,0.0264
